# Compound activity deposited in PubChem BioAssay by National Center for Advancing Translational Sciences (NCATS).
# Most compounds without a hit are left out; they make up all but 12% or so of the library.
# JMJD2A Tudor: blocks the human JMJD2A Tudor domain; AlphaScreen JMJD2A-Tudor / H3K4me3 peptide binding; Potency, µM (doses to about 114 µM), without a hit: at the highest dose activity change, negative = inhibition, usual class: inhibitors; hit rate 4.4% among 390,000; also: % is scaled to controls: 0 for no effect and ±100 for the full control effect; nearly all actives have a fitted effect of over 50% in size
# G9a inh: inhibitors of human histone lysine methyltransferase G9a; Q96KQ7; G9a H3K9 monomethylation, AlphaScreen, 2 h; Potency, µM (series often up to 102 µM), without a hit: at the highest dose activity, negative = inhibition, most hits filed as inhibitors; hit rate 8.8% among 350,000; also: % is scaled to controls: 0 for no effect and ±100 for the full control effect; nearly all actives have a fitted effect of over 75% in size
# Target sequence (Q96KQ7 913-1193 limits assumed): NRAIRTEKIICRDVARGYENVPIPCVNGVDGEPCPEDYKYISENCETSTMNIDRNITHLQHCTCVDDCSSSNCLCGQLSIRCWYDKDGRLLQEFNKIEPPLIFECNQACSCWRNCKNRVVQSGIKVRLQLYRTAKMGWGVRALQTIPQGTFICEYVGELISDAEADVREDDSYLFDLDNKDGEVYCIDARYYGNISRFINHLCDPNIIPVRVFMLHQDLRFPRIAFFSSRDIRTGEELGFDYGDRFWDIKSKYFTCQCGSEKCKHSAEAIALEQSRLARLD
#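 AlphaScreen detection with an anti-monomethyl H3K9 antibody quantified product after a 2 h room-temperature reaction containing 500 nM biotinylated H3K9 peptide, 20 µM SAM and 20 nM enzyme, which had been preincubated 15 min with compound.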
# Sfp PPTase inh: blocks B. subtilis Sfp PPTase activity. hit rate 3.5% among 310,000. Potency, µM, for the others: largest response in the series, negative = inhibition, most hits filed as inhibitors. AID 1490. Biochemical Sfp PPTase activity, qHTS. Q9F4F7;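 also: the enzyme is Sfp with the accession as filed and its product quenches rhodamine fluorescence; 0% = enzyme reaction without inhibitor and -100% = no enzyme wells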
#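 Compounds were incubated with enzyme (final 15 nM) for 15 min at room temperature before substrate addition started the reaction. Fluorescence at 525 nm excitation, 598 nm emission was recorded immediately and after 30 minutes.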
# BAZ2B inh: BAZ2B (human) inhibition | Q9UIF8 | AlphaScreen BAZ2B-H3K14Ac peptide displacement | Potency, µM (titrated, usually from 114 µM), for the others: top-dose activity change, negative = inhibition, most hits filed as inhibitors | hit rate 4.4% among 360,000 | AID 504333; also: % is scaled to controls: 0 for no effect and ±100 for the full control effect; nearly all actives have a fitted effect of over 60% in size
#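 BAZ2B 50 nM plus b-H3(5-23)K14Ac 50 nM, PBS pH 7.4/0.01% Tween-20, 30 min RT; compound added (max 110 uM), 30 min RT; streptavidin donor/Ni-chelate acceptor beads 10 ug/mL final, 20 min dark; AlphaScreen read.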
# HP1b chromo inh: HP1-beta chromodomain-methylated histone interaction inhibition | AlphaScreen HP1-beta / biotin-H3K9me3 peptide binding | Potency, µM (highest dose often 114 µM), for inactives: at the highest dose activity change, negative = inhibition, usual class: inhibitors | hit rate 0.56% among 390,000; also: nearly all actives have a fitted effect of over 70% in size
# Target sequence (P83916 whole entry, looked up): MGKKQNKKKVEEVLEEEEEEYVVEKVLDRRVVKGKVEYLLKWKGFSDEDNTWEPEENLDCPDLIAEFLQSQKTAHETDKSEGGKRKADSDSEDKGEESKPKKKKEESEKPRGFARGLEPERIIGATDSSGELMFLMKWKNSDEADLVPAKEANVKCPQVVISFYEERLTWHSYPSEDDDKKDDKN
#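 Compound inhibition of the preformed complex between 50 nM HP1-beta and 50 nM biotinylated H3K9me3 peptide was read by AlphaScreen. Buffer was PBS pH 7.4 with 0.01% Tween-20. Incubations ran 30 min at room temperature, with 10 ug/mL donor/acceptor beads.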
# The depositor's hits bear a star; ? = inconclusive; . = not tested or not shown; ! = a repeat was not active; [ ] = remark or other dose. Calls follow the shape of the dose curve; as a rule, active = well fitted curve in the direction sought with a large enough effect; inconclusive = small, poorly fitted or top-dose-only effect, or another doubt; inactive = no such curve, though single readings can be large; an effect the other way counts as inactive or inconclusive. Potency is read from the fitted curve at half-maximal effect.
SMILES,JMJD2A Tudor,G9a inh,Sfp PPTase inh,BAZ2B inh,HP1b chromo inh
CCOC(=O)c1ccc(NC(=O)CSc2n[nH]c(-c3ccncc3)n2)cc1,-8.2%,?,10.8%,0.6%,39.6%
CC(=O)OCOC(=O)CN(CC(=O)OCOC(C)=O)c1ccccc1OCCOc1ccccc1N(CC(=O)OCOC(C)=O)CC(=O)OCOC(C)=O,.,2.2%[59 µM],89.1µM*,.,.
COc1ccc(C(=O)N2CCC[C@@]3(CCN(C)C3)C2)cc1,.,3.4%[12.7 µM],24.3%,.,.
CCCS(=O)(=O)N1CCC(C(=O)NCCCN(CC)c2cccc(C)c2)CC1,-9.4%,?,4.4%,12.4%,19.1%
COc1cc2c(cc1OC)CN(Cc1cc(=O)n3cc(C)ccc3n1)CC2,-15.7%,35.5µM*,-1.1%,-1.4%,36.1%
CCOC(=O)C1CCCN(C(=O)/C(=C/c2ccco2)NC(=O)c2ccccc2)C1 (configuration not stated),-24.7%,39.8µM*,?,-18.5%,3.7%
O=C(CN1CCN(c2ncccn2)CC1)NCc1ccc2c(c1)OCO2,-6.0%,7.6%,4.9%,-18.2%,26.4%
N#Cc1nc(COc2ccccc2F)oc1NCCc1ccccc1,?,?,4.9%,?,-26.7%
CCCOc1ccc(C(=O)Nc2cc(-c3nc4cc(C)cc(C)c4o3)ccc2C)cc1,-8.5%,-48.9%[59 µM],.,-1.2%,16.6%
COc1cccc(CNC(=O)c2oc3ccc4c(c3c2C)C(=O)CC(C)(C)O4)c1OC,-18.2%,-23.9%[59 µM],.,-17.2%,29.6%
O=C(COC(=O)CCCc1nc2ccccc2s1)NC(=O)NCc1ccco1,?,?,4.9%,56.2µM*,3.9%
COc1ccc(C2(CNC(=O)c3cc(OC)c(OC)c(OC)c3)CCCC2)cc1OC,-5.5%,.,.,.,15.6%
S=C(NCCc1ccccc1)Nc1ccc(Br)cn1,-4.7%,7.08µM*,-2.0%,?,11.1%
COc1cc(/C=C2/C(=O)CNC2=O)ccc1O,7.2%,44.7µM*,?,-12.3%,25.8%
O=[N+]([O-])c1cccc(-c2n[nH]c(=S)n2-c2ccc(Br)cc2)c1,?,6.31µM*,-5.4%,-36.8%,-1.2%
COc1ccc(C(CNC(=O)c2cccc(NS(=O)(=O)c3ccc(Br)cc3)c2)N(C)C)cc1 (configuration not stated),-20.3%,7.6%[0.501 µM],.,-5.5%,-2.7%
Cc1nnc(NC(=O)CSc2nnc(-c3ccoc3C)n2CC(C)C)s1,50.1µM*,26.0%[12.7 µM],?,62.6%,-6.5%
CCOc1ccc(C(=O)Oc2c(Sc3ccccc3)c(C)nn2C(C)(C)C)cc1OCC,-0.3%,-3.5%[59 µM],.,4.8%,28.0%
COc1ccccc1C(=O)CSc1nccn1C,-19.9%,?,56.2µM*,-4.6%,-4.8%
O=C(O)c1ccc(/C=C2\CCCc3c2nc2ccccc2c3C(=O)O)cc1,-5.5%,?,13.3%,-10.7%,22.6%
Cc1cccc(CN2CCN(CC(=O)NCCc3ccc(Cl)cc3)C2=O)c1,-17.8%,1.0%[59 µM],.,-4.0%,7.1%
CCOC(=O)c1c(NC(=O)c2ccoc2C)sc(C)c1C,18.3%,4.2%[2.33 µM],?,-5.0%,95.2%
O=C(CN1C(=O)NC2(CCCC2)C1=O)Nc1cc(C(F)(F)F)ccc1N1CCCCC1,-14.2%,44.7µM*,.,3.9%,15.9%
O=C1Nc2ccccc2Oc2cc(Oc3cccc(Cl)c3)ccc21,-13.1%,4.9%[59 µM],.,-30.4%,4.4%
NC(=O)C1CCN(c2nc(-c3ccc(F)cc3)cs2)CC1,-18.4%,-24.2%[12.7 µM],.,56.2µM*!,28.8%
SMILES,JMJD2A Tudor,G9a inh,Sfp PPTase inh,BAZ2B inh,HP1b chromo inh
CC(=O)Nc1cccc(NC(=O)C(=O)NCC(c2ccco2)N2CCc3ccccc32)c1 (configuration not stated),56.2µM*,50.1µM*,.,50.1µM*,?
COc1ccc(NC(=O)COC(=O)CN2C(=O)C3CCCCC3C2=O)cc1OC (configuration not stated),-11.1%,15.7%[59 µM],.,12.7%,27.0%
CCOc1cccc(/C=C2\NC(=S)N(c3ccccc3)C2=O)c1O,-31.7%,?,1.8%,-26.3%,-1.0%
C=CCc1ccc(OCCOCCOc2cccc3ccc(C)nc23)c(OC)c1,1.12µM*,3.55µM*,?,28.2µM*,15.8µM*
C/C(CCN1CCc2nc(-c3ccccc3)c(-c3ccccc3)cc2C1)=N\O[C@@H](C)c1cc(-c2c(C)cc(C)cc2C)no1,-22.3%,?,0.4%,-25.6%,27.2%
CCOc1ccc(-c2nnc(NC(=O)Cc3cc(OC)c(OC)c(OC)c3)o2)cc1,28.2µM*,-9.2%[2.33 µM],-5.6%,22.4µM*,36.3%
